This is one part of a sample in which hits are shown more often than they occur.
Methyltransferases = Primary Screen for Target Class Profiling of Small Molecule Inhibitors of Methyltransferases. purified enzyme, MTase-Glo SAH luminescence; stronger effect = lower value. 25,000 tested, 3.9% active. calls only at 40 µM; call rule not given here
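Each enzyme was reacted with SAM and its substrate, with compounds tested once at 40 uM; SAH formed was read by MTase-Glo luminescence.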
Numbers without * were called inactive; i = inactive; + = active, no number; ! = repeats disagree. % is scaled to controls: 0 for no effect and ±100 for the full control effect.

SMILES	Methyltransferases
COCCCNC(=O)N1Cc2ccccc2-n2cccc2C1c1ccc(C(C)C)cc1 (stereo unspecified)	i
CN1CC[C@@]2(C)c3cc(O)ccc3N(C)C12 (stereo partly specified)	+
O=C(NCc1ccco1)N1Cc2ccccc2-n2cccc2C1c1ccc(Cl)cc1 (stereo unspecified)	i
O=C1Nc2ccc3ncsc3c2/C1=C/c1cnc[nH]1	+
CSc1ccc(C2c3cccn3-c3ccccc3CN2C(=O)Nc2ccc(C)c(Cl)c2)cc1 (stereo unspecified)	i
CCOC(=O)CNC(=O)N1Cc2ccccc2-n2cccc2C1c1ccccc1Cl (stereo unspecified)	i
CCOc1ccc(C2c3cccn3-c3ccccc3CN2C(=O)Nc2ccccc2OC)cc1 (stereo unspecified)	i
N#Cc1cn([C@@H]2O[C@H](CO)[C@H](O)[C@@H]2O)c2ncnc(N)c12	+
COc1ccc(NC(=O)N2Cc3ccccc3-n3cccc3C2c2ccccc2C)cc1 (stereo unspecified)	i
C=C[C@H]1[C@H](O[C@@H]2O[C@H](CO)[C@@H](O)[C@H](O)[C@H]2O)OC=C2C(=O)OCC[C@H]21	i
CCC1CN2CCc3cc(OC)c(OC)cc3C2CC1CC1=NCCc2cc(O)c(OC)cc21 (stereo unspecified)	+
CC(N)Cc1c[nH]c2ccccc12 (stereo unspecified)	i
CCOc1ccccc1NC(=O)N1Cc2ccccc2-n2cccc2C1c1ccccc1 (stereo unspecified)	i
COc1ccc(Cl)cc1NC(=O)N1Cc2ccccc2-n2cccc2C1c1cccs1 (stereo unspecified)	i
CCOC(=O)Cc1ccc(NC(=O)N2Cc3ccccc3-n3cccc3C2c2cccc(C)c2)cc1 (stereo unspecified)	i
COc1cc(O)c2c(c1)CCC[C@@H](O)[C@H](O)C(=O)/C=C\C[C@H](C)OC2=O	i
C=CCN1CCC2(C)c3cc(O)ccc3C[C@H]1[C@H]2C	+
Cc1cccc(C2c3cccn3-c3ccccc3CN2C(=O)NCc2ccccc2)c1 (stereo unspecified)	i
Clc1ccc([C@]23CNC[C@H]2C3)cc1Cl	+
COc1ccc(OC)c(NC(=O)N2Cc3ccccc3-n3cccc3C2c2cccc(Cl)c2)c1 (stereo unspecified)	i
CC1c2cccn2-c2ccccc2CN1C(=O)NCc1ccco1 (stereo unspecified)	i
CN(N=O)c1ccc(O)c(O)c1	+
Cc1ccc(C2c3cccn3-c3ccccc3CN2C(=O)NC2CCCC2)cc1 (stereo unspecified)	i
N[C@@H](Cn1oc(=O)[nH]c1=O)C(=O)O	i
COCCCNC(=O)N1Cc2ccccc2-n2cccc2C1c1cccc(Cl)c1 (stereo unspecified)	i
SMILES	Methyltransferases
CCOc1ccc(C2c3cccn3-c3ccccc3CN2C(=O)Nc2ccc(OC)cc2OC)cc1 (stereo unspecified)	i
CCOc1ccc(C2c3cccn3-c3ccccc3CN2C(=O)Nc2ccccc2F)cc1 (stereo unspecified)	i
CC1c2cccn2-c2ccccc2CN1C(=O)Nc1ccc(Cl)cc1 (stereo unspecified)	i
COc1ccccc1NC(=O)N1Cc2ccccc2-n2cccc2C1C(C)C (stereo unspecified)	i
CCC1c2cccn2-c2ccccc2CN1C(=O)Nc1cccc(Br)c1 (stereo unspecified)	i
Cc1ccc(C2c3cccn3-c3ccccc3CN2C(=O)Nc2ccc(Br)c(C)c2)cc1 (stereo unspecified)	i
CN1CCc2cc(O)cc3c2[C@H]1Cc1ccc(O)c(O)c1-3	+
CCOCCCNC(=O)N1Cc2ccccc2-n2cccc2C1c1ccc(OC)c(OC)c1 (stereo unspecified)	i
Cc1ccc(C2c3cccn3-c3ccccc3CN2C(=O)Nc2ccc(Cl)cc2)cc1 (stereo unspecified)	i
O=C(Nc1ccccc1Cl)N1Cc2ccccc2-n2cccc2C1c1ccc(F)cc1 (stereo unspecified)	i
CCOC(=O)CNC(=O)N1Cc2ccccc2-n2cccc2C1c1cccs1 (stereo unspecified)	i
CCOC(=O)C1CCC(CNC(=O)N2Cc3ccccc3-n3cccc3C2c2ccc(F)cc2)CC1 (stereo unspecified)	i
CCOc1ccc(C2c3cccn3-c3ccccc3CN2C(=O)NCc2cccc(OC)c2)cc1 (stereo unspecified)	i
COc1ccc(OC)c(NC(=O)N2Cc3ccccc3-n3cccc3C2c2ccc(F)cc2)c1 (stereo unspecified)	i
O=C(Nc1ccccc1Br)N1Cc2ccccc2-n2cccc2C1c1ccccc1 (stereo unspecified)	i
COc1ccc(CNC(=O)/C=C/c2ccc3[nH]cc(CCN(C)C)c3c2)cc1	+
CCOc1ccc(NC(=O)N2Cc3ccccc3-n3cccc3C2c2ccc(CC)cc2)cc1 (stereo unspecified)	i
CC(C)C1c2cccn2-c2ccccc2CN1C(=O)Nc1ccc(Br)cc1F (stereo unspecified)	i
O=C(Nc1ccc(F)cc1F)N1Cc2ccccc2-n2cccc2C1c1ccc(F)cc1 (stereo unspecified)	i
COc1cc(C(=O)O[C@H]2[C@@H]3C=CO[C@@H](O[C@@H]4O[C@H](CO)[C@@H](O)[C@H](O)[C@H]4O)[C@@H]3[C@@]3(CO)O[C@@H]23)ccc1O	+
Cc1c2ccncc2c(C)c2c1[nH]c1ccccc12	+
CC1CCCC(=O)CCC/C=C/c2cc(O)cc(O)c2C(=O)O1 (stereo unspecified)	+
O=C1NC(=O)c2c1c1c3ccccc3[nH]c1c1[nH]c3ccccc3c21	+
Cc1ccc(NC(=O)N2Cc3ccccc3-n3cccc3C2c2ccccc2)c(C)c1 (stereo unspecified)	i
CCOCCCNC(=O)N1Cc2ccccc2-n2cccc2C1c1ccccc1Cl (stereo unspecified)	i
SMILES	Methyltransferases
COc1cc(N2CCN(C)CC2)ccc1N	+
Cc1o[nH]c(=O)c1CC(N)C(=O)O (stereo unspecified)	i
CCOC(=O)CNC(=O)N1Cc2ccccc2-n2cccc2C1c1ccccc1 (stereo unspecified)	i
Cc1cc(C)cc(NC(=O)N2Cc3ccccc3-n3cccc3C2c2ccc(N(C)C)cc2)c1 (stereo unspecified)	i
COc1ccc(NC(=O)N2Cc3ccccc3-n3cccc3C2C(C)C)cc1OC (stereo unspecified)	i
COC1CCCC(C)OC(=O)Cc2cc(O)cc(O)c2C(=O)C1 (stereo unspecified)	i

High-throughput results (PubChem)
